The results in this text go back to PubChem BioAssay.

As usually defined, the inhibition is the change of the read-out against control, counted positive when it falls.

Values without a mark were called inactive. The source made the active and inactive calls.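 Rule for the calls: active = inhibition at or above 50% relative to wild type and mutant plate controls; inactive = inhibition below 50%.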

This test is described as follows: inhibitors of Chlamydomonas gravitaxis, primary screen, whole organism, Chlamydomonas reinhardtii, WT vs cilia-less mutant, absorbance, 96-well (AID 463189).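 Note: 0% = wild type cc124 cells in DMSO and 100% = ciliumless bld1 mutant cells.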 Particulars: OD600 absorbance, 2 days, at 10 µM, hits give high values.
`O=C(CCCN1CCC(O)(c2cccc(C(F)(F)F)c2)CC1)c1ccc(F)cc1`: the inhibition was 40.6%.
The same measure for `CN1C2CCC1CC(OC(c1ccccc1)c1ccccc1)C2` (stereo unspecified): 1.86%; for `CCCCOC(=O)NS(=O)(=O)c1sc(CC(C)C)cc1-c1ccc(Cn2c(CC)nc3c(C)cc(C)nc32)cc1`: 10.7%; for `COc1ccccc1N1CCN(CCN(C(=O)c2ccc(I)cc2)c2ccccn2)CC1`: -3.47%.
The same measure for `CCC(C)N(C)C(=O)c1cc2ccccc2c(-c2ccccc2Cl)n1` (stereo unspecified): 2.31%; for `O=C(O)c1cc(=O)c2ccc(Cl)cc2[nH]1`: 4.9%.
The same measure for `CN1CCc2cc(NC(=O)Nc3cccnc3)ccc21`: 8.14%; for `C[N+](C)(CCCCCC[N+](C)(C)CCCN1C(=O)c2cccc3cccc(c23)C1=O)CCCN1C(=O)c2cccc3cccc(c23)C1=O`: 101% (active).
`N[C@@H](Cc1ccc(F)cc1)C(=O)O`: the inhibition is 2.39%.
Next, `CC(=O)C(C)=O`: 6.21%; `CNCC[C@@H](Oc1ccc(C(F)(F)F)cc1)c1ccccc1`: 34%; `CCCC[C@@]1(C2CCCC2)Cc2cc(OCC(=O)O)c(Cl)c(Cl)c2C1=O`: 4.57%.
The same measure for `CCn1cc(C(=O)O)c(=O)c2ccc(Cc3ccccc3)nc21`: 6.19%.
The same measure for `Nc1ccn([C@H]2CC[C@@H](CO)O2)c(=O)n1`: -7.35%; for `N[C@@H](CCC(=O)N[C@H](CSN=O)C(=O)NCC(=O)O)C(=O)O`: 3.12%.
On to `CCCCNc1ccc(C(=O)OCCN(C)C)cc1`, for which the inhibition is 8.43%.
